Test [1] in a line: NCI Yeast Anticancer Drug Screen. Data for the rad50 strain (AID 155).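 Also: 0% = growth of vehicle-only cultures of the same strain.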 Conditions: S. cerevisiae rad50 strain growth inhibition, active compounds read high. In a few lines: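 Genetically altered yeast (DNA repair pathway); compound treatment; growth inhibition vs vehicle ctrl.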
A short description of test [2]: NCI Yeast Anticancer Drug Screen. Data for the mec2-1 strain (AID 157). Conditions: S. cerevisiae mec2-1 strain, active compounds read high. In a few lines:
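Mutant yeast (mec2-1) grown with compound; growth inhibition relative to vehicle control reported.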

Test [3] can be described thus: NCI Yeast Anticancer Drug Screen. Data for the sgs1 mgt1 strain (AID 161).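 Also: 0% = growth of cultures given vehicle only.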 As to conditions: S. cerevisiae sgs1 mgt1 strain, active compounds read high. In a few lines:
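Yeast cells carrying a defined DNA-repair defect were exposed to test compounds. Growth inhibition was measured relative to vehicle-treated controls.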

Test [4] can be described thus: NCI Yeast Anticancer Drug Screen. Data for the cln2 rad14 strain (AID 165).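 Also: 0% = growth equal to vehicle treated cultures.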 As to conditions: S. cerevisiae cln2 rad14 strain, active compounds read high. In a few lines: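 Readout is yeast growth inhibition versus vehicle-treated controls, using a strain with cln2 and rad14 alterations exposed to compound.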
Test [5] can be described thus: NCI Yeast Anticancer Drug Screen. Data for the bub3 strain (AID 167). As to conditions: S. cerevisiae bub3 mutant strain, active compounds read high. In a few lines: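 Yeast carrying a defined mutation is treated with each compound, and growth is compared with that of vehicle-exposed cells to give inhibition.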
Test [6] in a line: NCI Yeast Anticancer Drug Screen. Data for the mlh1 rad18 strain (AID 175). As to conditions: S. cerevisiae mlh1 rad18 strain growth inhibition, active compounds read high. In a few lines:
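Genetically defined yeast (DNA repair-deficient) exposed to compounds; growth inhibition determined relative to vehicle.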

Setting [7] is: at 5.0 µM (retest, dose inferred, filed as 0.5).
[8] abbreviates: at 50.0 µM (retest, dose inferred, filed as 5.0).

Molecules are shown by their SMILES. About 79,000 compounds went through this panel and 15% of them were active in at least one assay; those are over-represented in the sample as a whole. Values without a mark were called inactive. Activity calls are given as the source filed them. Rule as the data show it: active = growth inhibition above about 70%; inactive = the rest.

As to `CCOC(CC)C(O)(c1ccc(N(C)C)cc1)c1ccc(N(C)C)cc1` (stereo not given), the growth inhibition in test [1] (setting [7]) is -2%; in test [1] (setting [8]), 94% (active); in test [1] (at 50.0 µM) it was 98.3% (active); in test [2] (setting [7]), -1%; in test [2] (setting [8]), 69%; in test [2] (at 50.0 µM), 98.2% (active). Besides, the growth inhibition was 0% in test [3] (setting [7]); 95% (active) in test [3] (setting [8]); 98.6% (active) in test [3] (at 50.0 µM); -3% in test [4] (setting [7]); 63% in test [4] (setting [8]); 97.5% (active) in test [4] (at 50.0 µM). For the same compound, the growth inhibition in test [5] (setting [7]) was 4%; in test [5] (setting [8]), 88% (active); in test [5] (at 50.0 µM), 98.7% (active); in test [6] (setting [7]), 1%; in test [6] (setting [8]), 98% (active); in test [6] (at 50.0 µM), 98.2% (active).

On to `CCN(CC)CCC(=O)NC1c2ccc(Cl)cc2Oc2c(C)cccc21` (stereo not given), for which the growth inhibition was -23% in test [1] (setting [7]); 21% in test [1] (setting [8]); 54.6% in test [1] (at 50.0 µM); -1% in test [2] (setting [7]); -7% in test [2] (setting [8]); -14.2% in test [2] (at 50.0 µM). Besides, the growth inhibition was 2% in test [3] (setting [7]); 19% in test [3] (setting [8]); 40.6% in test [3] (at 50.0 µM); 18% in test [4] (setting [7]); 51% in test [4] (setting [8]); 15.2% in test [4] (at 50.0 µM). The growth inhibition in test [5] (setting [7]) is 3%; in test [5] (setting [8]), 7%; in test [5] (at 50.0 µM), -30.5%; in test [6] (setting [7]), 8%; in test [6] (setting [8]), 44%; in test [6] (at 50.0 µM), 17.6%.

Consider `COc1cc2c(cc1OC)[C@H]1C(=O)c3cc4c(cc3[C@H]1N(C)C2=O)OCO4`, for which the growth inhibition is -1% in test [1] (setting [7]); 0% in test [1] (setting [8]); 10.3% in test [1] (at 50.0 µM); 1% in test [2] (setting [7]); -2% in test [2] (setting [8]); 11.9% in test [2] (at 50.0 µM). The growth inhibition in test [3] (setting [7]) is -8%; in test [3] (setting [8]) it was -4%; in test [3] (at 50.0 µM), -2.35%; in test [4] (setting [7]) it was -6%; in test [4] (setting [8]), -1%; in test [4] (at 50.0 µM), 50.4%. Moreover, the growth inhibition in test [5] (setting [7]) is -7%; in test [5] (setting [8]), 1%; in test [5] (at 50.0 µM), 27.7%; in test [6] (setting [7]) it was 0%; in test [6] (setting [8]), -32%; in test [6] (at 50.0 µM), 39.8%.

For the compound `COc1cc2c(c(OC)c1OC)-c1ccc(SC)c(=O)cc1[C@@H](NC(=O)Oc1ccccc1)CC2`, the growth inhibition is 73% (active) in test [1] (setting [7]); 31% in test [1] (setting [8]); 54% in test [1] (at 50.0 µM); 24% in test [2] (setting [7]); 29% in test [2] (setting [8]); -0.55% in test [2] (at 50.0 µM). Besides, the growth inhibition in test [3] (setting [7]) is -9%; in test [3] (setting [8]), 9%; in test [3] (at 50.0 µM) it was -2.45%; in test [4] (setting [7]), -12%; in test [4] (setting [8]), 13%; in test [4] (at 50.0 µM), 1.65%. For the same compound, the growth inhibition in test [5] (setting [7]) is -8%; in test [5] (setting [8]), 8%; in test [5] (at 50.0 µM), 0.9%; in test [6] (setting [7]) it was 20%; in test [6] (setting [8]), 43%; in test [6] (at 50.0 µM) it was 12.6%.

For the compound `O=C(OC1C2CCC2C2CC21)c1ccc([N+](=O)[O-])cc1[N+](=O)[O-]` (stereo not given), the growth inhibition in test [1] (setting [7]) was 26%; in test [1] (setting [8]), 95% (active); in test [1] (at 50.0 µM), 36%; in test [2] (setting [7]), 14%; in test [2] (setting [8]) it was 99% (active); in test [2] (at 50.0 µM) it was 37.5%. The growth inhibition in test [3] (setting [7]) was 24%; in test [3] (setting [8]), 98% (active); in test [3] (at 50.0 µM), 59.1%; in test [4] (setting [7]) it was 6%; in test [4] (setting [8]), 99% (active); in test [4] (at 50.0 µM), 39.5%. The growth inhibition is -5% in test [5] (setting [7]); 93% (active) in test [5] (setting [8]); 37.2% in test [5] (at 50.0 µM); 25% in test [6] (setting [7]); 98% (active) in test [6] (setting [8]); 62.9% in test [6] (at 50.0 µM).

On to `Clc1cc[c]([Sn]([Cl])([O][Sn]([Cl])([c]2ccc(Cl)cc2)[c]2ccc(Cl)cc2)[c]2ccc(Cl)cc2)cc1`, for which the growth inhibition in test [1] (setting [7]) was 89% (active); in test [1] (setting [8]) it was 97% (active); in test [1] (at 50.0 µM), 86.5% (active); in test [2] (setting [7]), 95% (active); in test [2] (setting [8]), 98% (active); in test [2] (at 50.0 µM), 88.5% (active). Besides, the growth inhibition in test [3] (setting [7]) is 96% (active); in test [3] (setting [8]), 97% (active); in test [3] (at 50.0 µM), 87.6% (active); in test [4] (setting [7]), 42%; in test [4] (setting [8]) it was 98% (active); in test [4] (at 50.0 µM), 81.5% (active). The growth inhibition in test [5] (setting [7]) is 97% (active); in test [5] (setting [8]) it was 98% (active); in test [5] (at 50.0 µM) it was 87% (active); in test [6] (setting [7]) it was 90% (active); in test [6] (setting [8]), 95% (active); in test [6] (at 50.0 µM) it was 92.7% (active).

In the case of `Cc1ccc(S(=O)(=O)NNC(C[N+](=O)[O-])c2ccccc2)cc1` (stereo not given), the growth inhibition in test [1] (setting [7]) was 69%; in test [1] (setting [8]) it was 99% (active); in test [1] (at 50.0 µM), 96.9% (active); in test [2] (setting [7]), 5%; in test [2] (setting [8]), 100% (active); in test [2] (at 50.0 µM), 44.4%. Further, the growth inhibition is 23% in test [3] (setting [7]); 99% (active) in test [3] (setting [8]); 96.2% (active) in test [3] (at 50.0 µM); 8% in test [4] (setting [7]); 74% (active) in test [4] (setting [8]); 70.7% (active) in test [4] (at 50.0 µM). Besides, the growth inhibition in test [5] (setting [7]) was 17%; in test [5] (setting [8]) it was 99% (active); in test [5] (at 50.0 µM) it was 92.7% (active); in test [6] (setting [7]) it was 36%; in test [6] (setting [8]), 99% (active); in test [6] (at 50.0 µM) it was 96% (active).

As for `O=C1C(Cl)=C(c2ccc([N+](=O)[O-])cc2)C(=O)c2c(O)cccc21`, the growth inhibition in test [1] (setting [7]) is 79% (active); in test [1] (setting [8]), 95% (active); in test [1] (at 50.0 µM) it was 90% (active); in test [2] (setting [7]), 100% (active); in test [2] (setting [8]), 99% (active); in test [2] (at 50.0 µM) it was 93.3% (active). In addition, the growth inhibition in test [3] (setting [7]) was 28%; in test [3] (setting [8]), 95% (active); in test [3] (at 50.0 µM), 91.7% (active); in test [4] (setting [7]), 82% (active); in test [4] (setting [8]), 97% (active); in test [4] (at 50.0 µM), 90% (active). Moreover, the growth inhibition in test [5] (setting [7]) is 99% (active); in test [5] (setting [8]), 94% (active); in test [5] (at 50.0 µM) it was 90.8% (active); in test [6] (setting [7]), 99% (active); in test [6] (setting [8]), 97% (active); in test [6] (at 50.0 µM), 88.3% (active).

For the compound `Nc1ncnc2nn(C3OC(CO)C(O)C3O)nc12` (stereo not given), the growth inhibition in test [1] (setting [7]) was 15%; in test [1] (setting [8]) it was 20%; in test [1] (at 50.0 µM), 29.1%; in test [2] (setting [7]), 2%; in test [2] (setting [8]) it was 6%; in test [2] (at 50.0 µM) it was -26.2%. Besides, the growth inhibition was -7% in test [3] (setting [7]); 6% in test [3] (setting [8]); -22.1% in test [3] (at 50.0 µM); -29% in test [4] (setting [7]); -18% in test [4] (setting [8]); 33.1% in test [4] (at 50.0 µM). The growth inhibition is 0% in test [5] (setting [7]); 1% in test [5] (setting [8]); -70.4% in test [5] (at 50.0 µM); 4% in test [6] (setting [7]); 0% in test [6] (setting [8]); -4.75% in test [6] (at 50.0 µM).

Regarding `Cc1ccc(S(=O)(=O)OC(COC(=O)c2ccc([N+](=O)[O-])cc2)C2OC(C)(C)OC2C(SCc2ccccc2)SCc2ccccc2)cc1` (stereo not given), the growth inhibition was 4% in test [1] (setting [7]); 10% in test [1] (setting [8]); 96.8% (active) in test [1] (at 50.0 µM); 5% in test [2] (setting [7]); 1% in test [2] (setting [8]); 86.5% (active) in test [2] (at 50.0 µM). Moreover, the growth inhibition in test [3] (setting [7]) is -1%; in test [3] (setting [8]), 5%; in test [3] (at 50.0 µM) it was 95.5% (active); in test [4] (setting [7]), 2%; in test [4] (setting [8]), 8%; in test [4] (at 50.0 µM) it was 39.2%. The growth inhibition in test [5] (setting [7]) is 17%; in test [5] (setting [8]) it was 23%; in test [5] (at 50.0 µM), 89% (active); in test [6] (setting [7]), 6%; in test [6] (setting [8]) it was -2%; in test [6] (at 50.0 µM), 93.7% (active).

These data come from PubChem BioAssay (NCI).
